Assay [1] in a line: qHTS assay to identify small molecule agonists of the vitamin D receptor (VDR) signaling pathway - cell viability counter screen (AID 743224). Also: nearly all actives have a fitted effect of over 50% in size. Also: potency is read from the fitted curve at half-maximal effect. The method, boiled down:
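VDR-bla cells, 4 h after plating, exposed to compounds for 16 h at 37C; viability then read in the same wells as CellTiter-Glo luminescence after 30 min at room temperature, following the bla FRET read.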

Assay [2] is described as follows: qHTS assay to identify small molecule antagonists of the vitamin D receptor (VDR) signaling pathway - cell viability counter screen (AID 743225). Also: nearly all actives have a fitted effect of over 50% in size. Also: potency is read from the fitted curve at half-maximal effect. An outline of the steps:
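VDR-UAS-bla HEK 293T cells were plated and incubated 4 h at 37C, then dosed with compound plus 3 nM (final) 1-alpha,25-dihydroxyvitamin D3 for 16 h. After the 2 h beta-lactamase read, viability in the same wells was read as CellTiter-Glo luminescence after 30 min at room temperature.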

The nature of assay [3]: qHTS assay to identify small molecule agonists of the NFkB signaling pathway (AID 1159509; active = well fitted curve in the direction sought with a large enough effect in the signal ratio in the repeat runs, not every such curve was filed as active; the % refers to the signal ratio). An outline of the steps:
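ME-180 NFkB-bla, 2,000 cells/well, overnight plating; cpd pinned in DMSO, 5 h 37 C; B/G FRET substrate 1.5 h RT; ex 405, em 460/530 nm.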
In general terms: qHTS replaces the single test concentration by a dilution series.

Assay [4] in a line: qHTS assay to identify small molecule agonists of the NFkB signaling pathway - cell viability counter screen (AID 1159515; calls by dose curve; also: nearly all actives have a fitted effect of over 55% in size). The method, boiled down: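 NFkB-bla ME-180 cells, 2,000/well, plated overnight at 37 C; compound added for 5 hr at 37 C. Viability read in the same wells as the bla reporter, by CellTiter-Glo luminescence after 30 min at room temperature.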
The nature of assay [5]: qHTS assay to identify small molecule agonists of the AP-1 signaling pathway (AID 1159526; calls by dose curve).
Assay [6] can be described thus: qHTS assay to identify small molecule agonists of the RXR signaling pathway - cell viability counter screen (AID 1159529). Also: nearly all actives have a fitted effect of over 50% in size. Also: potency is read from the fitted curve at half-maximal effect. The method, boiled down:
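RXR-alpha-UAS-bla HEK 293T cells in medium with 2% charcoal-stripped FBS were pre-incubated 5 hr, then compound-treated 16 hr at 37 C. Viability was read by CellTiter-Glo luminescence in the same wells as the beta-lactamase assay, with tetraoctyl ammonium bromide as positive control.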

Assay [7] is described as follows: qHTS assay to identify small molecule antagonists of the retinoic acid receptor (RAR) signaling pathway (AID 1159552; also: nearly all actives have a fitted effect of over 50% in size; also: potency is read from the fitted curve at half-maximal effect). The method, boiled down:
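Retinol signaling pathway inhibitors screened in C3RL4 RARE-luciferase reporter cells seeded overnight at 37 C, then compounds added with 1 uM (final) retinol as pathway substrate. After 6 hr at 37 C, luciferase luminescence read after 30 min at room temperature.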

Assay [8] in a line: qHTS assay to identify small molecule agonists of the endoplasmic reticulum stress response signaling pathway (AID 1159516; active = well fitted activation curve with a large enough effect in the signal ratio in the repeat runs, not every such curve was filed as active; the % refers to the signal ratio). The method, boiled down: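 CellSensor ESRE-bla HeLa cells, 1,500 per well, plated overnight, then exposed to compounds for 5 hr at 37 C. Beta-lactamase reporter read with LiveBLAzer B/G FRET substrate after 2 hr at room temperature, 405 nm excitation, 460 and 530 nm emission.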

A short description of assay [9]: qHTS assay to identify small molecule agonists of the endoplasmic reticulum stress response signaling pathway - cell viability counter screen (AID 1159517; calls by dose curve). The method, boiled down:
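ESRE-bla HeLa cells, 1,500 per well, seeded overnight then treated with compounds for 5 hr at 37 C. After the beta-lactamase read, viability in the same wells is measured by CellTiter-Glo luminescence after 30 min at room temperature.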

A short description of assay [10]: qHTS assay to identify small molecule antagonists of the retinoid-related orphan receptor gamma (ROR-gamma) signaling pathway - cell viability counter screen (AID 1159520). Also: nearly all actives have a fitted effect of over 50% in size. An outline of the steps: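 Tet-on ROR gamma CHO cells were given compounds for 2 hr, then doxycycline hyclate at 1 uM final, and incubated 16 hr at 37 C. Viability was measured as ATP content by CellTiter-Glo luminescence.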

For assay [11], the target named is Nuclear receptor ROR-gamma (Homo sapiens) (UniProt P51449). The assay can be described thus: qHTS assay to identify small molecule antagonists of the retinoid-related orphan receptor gamma (ROR-gamma) signaling pathway (AID 1159521). The method, boiled down:
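Tet-on ROR-gamma CHO cells with ROR response element-luciferase reporter; compounds added 2 hr before 1 uM doxycycline induction, then 16 hr at 37 C. Antagonism scored as decreased ONE-Glo luminescence.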

Assay [12] is described as follows: qHTS assay to identify small molecule agonists of the AP-1 signaling pathway - cell viability counter screen (AID 1159525; calls by dose curve; also: nearly all actives have a fitted effect of over 55% in size). An outline of the steps:
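AP-1-bla ME-180 cells in Opti-MEM with 0.5% dialyzed FBS, compound exposure 5 h at 37 C in 15-point titration. Viability read in the same wells as ATP content by CellTiter-Glo luminescence, normalised to tetra-n-octylammonium bromide and DMSO controls.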

Assay [13] deals with Retinoic acid receptor RXR-alpha (Homo sapiens) (UniProt P19793). The assay can be described thus: qHTS assay to identify small molecule agonists of the RXR signaling pathway (AID 1159527; calls by dose curve; also: nearly all actives have a fitted effect of over 35% in size). An outline of the steps: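 GeneBLAzer RXR-alpha-UAS-bla HEK 293T cells in 2% charcoal-stripped FBS medium were exposed to compounds for 16 hr at 37 C in agonist mode. Beta-lactamase reporter read as 460/530 nm FRET ratio after 2 hr substrate loading.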
Chain of Retinoic acid receptor RXR-alpha (Homo sapiens) (P19793 whole entry, looked up): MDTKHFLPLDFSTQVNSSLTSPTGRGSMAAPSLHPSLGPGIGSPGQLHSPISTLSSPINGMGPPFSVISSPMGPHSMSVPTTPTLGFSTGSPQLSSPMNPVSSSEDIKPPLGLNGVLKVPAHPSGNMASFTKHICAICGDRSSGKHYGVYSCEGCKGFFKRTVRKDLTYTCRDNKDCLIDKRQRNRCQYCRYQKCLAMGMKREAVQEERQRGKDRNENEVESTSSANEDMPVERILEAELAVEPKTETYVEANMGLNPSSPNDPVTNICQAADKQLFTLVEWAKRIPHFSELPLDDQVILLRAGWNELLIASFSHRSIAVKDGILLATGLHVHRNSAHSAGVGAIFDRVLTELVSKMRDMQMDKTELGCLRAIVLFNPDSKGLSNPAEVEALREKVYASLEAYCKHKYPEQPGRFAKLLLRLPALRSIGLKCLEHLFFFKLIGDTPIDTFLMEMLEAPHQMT

Assay [14] can be described thus: qHTS assay to identify small molecule antagonists of the retinoid acid receptor (RAR) signaling pathway - cell viability counter screen (AID 1159551). Also: nearly all actives have a fitted effect of over 35% in size. The method, boiled down: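 C3RL4 RARE-luciferase cells, 1,000/well, incubated overnight, then dosed with compound plus 1 uM retinol (final). After 6 hr at 37 C, viability read by CellTiter-Glo ATP luminescence following 30 min at room temperature.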

Assay [15] is described as follows: qHTS assay to identify small molecule agonists of the retinoic acid receptor (RAR) signaling pathway (AID 1159553). Particulars: C3RL4 RARE luciferase reporter, agonist, 6 h; activation: at 73.3 µM (top of the series). The method, boiled down:
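C3RL4 RARE-luciferase cells were seeded at 1,000/well and grown overnight at 37 C, then exposed to compounds for 6 hr at 37 C, 5% CO2. Luciferase reagent was added and luminescence was read after 30 min at room temperature.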

The nature of assay [16]: qHTS assay to identify small molecule antagonists of the estrogen related receptor (ERR) signaling pathway (AID 1224819). An outline of the steps: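 ERR reporter cell line (NTP) plated at 2,000 cells/well, settled 6 h at 37C/5% CO2, then exposed to LOPAC compounds for 18 h at 37C. One-Glo luciferase luminescence read after 30 min at room temperature.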
Assay [17] is described as follows: qHTS assay to identify small molecule agonists of the estrogen related receptor (ERR) signaling pathway (AID 1224820). The method, boiled down:
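Cells: ERR line from NTP, 2,000/well. Pre-incubation 6 h, 37 C/5% CO2. Compound (DMSO) pin transfer, 18 h 37 C. One-Glo, 30 min RT, luminescence.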

Assay [18] has as its system estrogen-related receptor alpha (ERRalpha) with PGC-1alpha coactivator, human. The assay can be described thus: qHTS assay to identify small molecule antagonists of the estrogen related receptor signaling pathway with the pleiotropic PPARgamma coactivator (PGC) (AID 1224821; calls by dose curve). An outline of the steps:
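Luminescent read-out (One-Glo, 30 min at room temperature) following 18 h treatment of PGC/ERR cells at 37 C with compounds delivered in DMSO. Cells had settled 6 h at 37 C/5% CO2 before dosing.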

A short description of assay [19]: qHTS assay to identify small molecule antagonists of the estrogen related receptor signaling pathway with the pleiotropic PPARgamma coactivator (PGC) cell viability counter screen (AID 1224822;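 also: viability read after 17.5 h compound exposure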). An outline of the steps:
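PGC/ERR cells rested 6 h, then compound-treated 17.5 h at 37 C. CellTiter-Fluor added for 30 min at 37 C, viability measured by fluorescence intensity.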

Assay [20] in a line: qHTS assay to identify small molecule agonists of the estrogen related receptor signaling pathway with the pleiotropic PPARgamma coactivator (PGC) (AID 1224823). The method, boiled down: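 Steps: plate PGC/ERR cells at 2,000 cells/well; incubate 6 h, 37 C/5% CO2; pin-transfer compounds (DMSO); incubate 18 h, 37 C; add One-Glo; 30 min RT; read luminescence.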

Structures are written as SMILES. Results filed as inconclusive are left out. Calls of active or inactive are those of the source. Unless noted, calls follow the shape of the dose curve; as a rule, active = well fitted curve in the direction sought with a large enough effect in the repeat runs; inconclusive = weak or mixed curves; inactive = no such curve, though single readings can be large; an effect the other way counts as inactive or inconclusive.

`C[C@@H]1CN(CCCn2c3ccccc3c3ccccc32)C[C@H](C)N1`: the Potency in assay [1] was 26.6 µM (active); in assay [2], 23.9 µM (active); in [6], 23.9 µM (active); in assay [7], 33.5 µM (active). Moreover, the Potency result in [3], in assay [4] and in assay [5] was “inactive” each time.

Take `C=C(C)CCCC(C)CCO` (stereo not drawn): the Potency result in [1], in [3], in assay [8], in assay [9], in [10] and in assay [11] was “inactive” throughout. The Potency entry in assay [12], in [5], in assay [13], in assay [6], in [14] and in assay [7] was “inactive” each time. The Potency result in [15] is “inactive”.

For the compound `CC(O)c1ccccc1` (stereo not drawn), the Potency entry in assay [1], in assay [2], in [3], in [8], in [9] and in assay [10] was “inactive” each time. The Potency entry in assay [11], in [12], in [5], in assay [13], in assay [6] and in assay [14] was “inactive” each time. The Potency result in [7] and in assay [15] was “inactive” in each case.

Consider `C=COCC(C)C`, for which the Potency entry in [1], in assay [2], in assay [3], in [8], in assay [9] and in assay [10] was “inactive” in each case. The Potency entry in assay [11], in [12], in [5], in assay [13], in assay [6] and in assay [14] was “inactive” throughout. In addition, the Potency entry in assay [7] and in [15] was “inactive” each time.

As for `Cc1c(C)c2c(c(C)c1OC(=O)CCC(=O)OCCO)CC[C@@](C)(CCC[C@H](C)CCC[C@H](C)CCCC(C)C)O2`, the Potency was 26.6 µM (active) in [1] and 26.8 µM (active) in assay [2]. For the same compound, the Potency result in assay [3], in assay [4], in assay [10], in [12] and in [6] was “inactive” in each case.

For `CCc1ccccc1`, the Potency entry in [1], in assay [2], in assay [3], in assay [4], in assay [10] and in assay [11] was “inactive” throughout. The Potency result in assay [5], in [6], in assay [14], in assay [7] and in [15] was “inactive” in each case.

Regarding `C=C(C)[C@@H]1CCC2=CCC[C@@H](C)[C@]2(C)C1`, the Potency entry in assay [3], in [4], in [10], in assay [5], in assay [14] and in [7] was “inactive” throughout. For the same compound, the Potency entry in assay [15] is “inactive”.

For the compound `OCCN1CCN(CCCN2c3ccccc3Sc3ccc(Cl)cc32)CC1`, the Potency entry in assay [1], in assay [3] and in assay [4] was “inactive” throughout. The results for the Potency in assay [2], in [6] and in [7] were 23.9 µM (active), 16.9 µM (active) and 29.8 µM (active), respectively. Moreover, the call in [16], in assay [17], in assay [18], in assay [19] and in [20] was inactive.

For `CCn1cc(C(=O)O)c(=O)c2cc(F)c(N3CCNCC3)cc21`, the Potency entry in [1], in assay [2], in [3], in assay [8], in [9] and in assay [10] was “inactive” throughout. The Potency entry in [11], in assay [12], in assay [5], in [13], in assay [6] and in assay [14] was “inactive” throughout. Moreover, the Potency result in assay [7] and in assay [15] was “inactive” each time.

(Values after PubChem BioAssay (Tox21).)
